This is an account of results in the supplement of paper PMC9399229.

Structures can show the parent of a compound that is named as a salt. The full ranking holds about 1,900 compounds; the median of “relative cell viability (CellTiter-Glo), compound plus cabozantinib, relative to the cabozantinib arm (arm median 1.05; reference not stated)” is about 1.1, and the lowest 2% start at about 0.15. What follows is part of a selection rich in the lowest values, with near analogues and random picks from the rest.

The subject of the assay is Hep3B. As to the kind of experiment: relative cell viability (CellTiter-Glo), compound plus cabozantinib, relative to the cabozantinib arm (arm median 1.05; reference not stated) (fraction); higher = more viable cells (less growth inhibition). The conditions noted are these: cabozantinib 2 µM; 4 days.
For the molecule `CC(=O)C1=C(O)C=C2Oc3c(C(C)=O)c(O)c(C)c(O)c3C2(C)C1=O` (single isomer, unassigned; (+)) [(+)-Usniacin], the relative cell viability is 1.11.

In the case of `C[C@H]1Oc2cc(cnc2N)-c2c(nn(C)c2C#N)CN(C)C(=O)c2ccc(F)cc21`, the relative cell viability amounted to 1.14.

Take `C[C@@H](O)[C@H]1C(=O)N2C(C(=O)O)=C(S[C@@H]3CN[C@H](C(=O)N(C)C)C3)[C@H](C)[C@H]12` [Meropenem]: the relative cell viability was determined as 1.17.

For `CC[C@@]1(O)C(=O)OCc2c1cc1n(c2=O)Cc2cc3cc(O)ccc3nc2-1` [(S)-10-Hydroxycamptothecin], the relative cell viability was determined as 0.137.

Turning to `CC[C@@]1(O)C(=O)OCc2c1cc1n(c2=O)Cc2cc3c(CN(C)C)c(O)ccc3nc2-1` [Topotecan HCl], the relative cell viability turned out to be 0.556.

For `CCc1c2c(nc3ccc(O)cc13)-c1cc3c(c(=O)n1C2)COC(=O)[C@]3(O)CC`, the relative cell viability was 0.176.

For `CC(C)(C(=O)NCC(F)(F)C(F)(F)F)C(=O)N[C@@H]1C(=O)Nc2ccccc2-c2ccccc21`, the relative cell viability worked out at 1.04.

Take `C[C@]12C=CC(=O)N[C@@H]1CC[C@@H]1[C@@H]2CC[C@]2(C)[C@@H](C(=O)Nc3cc(C(F)(F)F)ccc3C(F)(F)F)CC[C@@H]12` [Dutasteride]: the relative cell viability was 1.12.

With `O=C(COc1ccc(C(=O)c2ccccc2)cc1)NC1CCN(Cc2ccccc2)CC1` [AdipoRon], the relative cell viability was 1.06.

As for `Cc1[nH]nc2ccc(-c3cncc(OC[C@@H](N)Cc4ccccc4)c3)cc12`, the relative cell viability turned out to be 0.11.

Turning to `O=C(O)Cc1cc(I)c(Oc2ccc(O)c(I)c2)c(I)c1` [Tiratricol], the relative cell viability is 0.888.

Regarding `CSc1nc2cc(Cl)c(Oc3cccc(Cl)c3Cl)cc2[nH]1` [Triclabendazole], the relative cell viability was determined as 1.14.

For `O=C(/C=C\n1cnc(-c2cc(C(F)(F)F)cc(C(F)(F)F)c2)n1)N1CC(F)(F)C1`, the relative cell viability came out at 0.32.

On to `CC12CC3CC(C)(C1)CC(N)(C3)C2` [Memantine HCl], for which the relative cell viability is 1.1.

As to `O=C(/C=C/c1cccc(S(=O)(=O)Nc2ccccc2)c1)NO` [Belinostat (PXD101)], the relative cell viability was found to be 0.149.

As to `Cn1cc(/C=C/C(=O)c2cccc(F)c2)cc1/C=C/C(=O)NO`, the relative cell viability was determined as 1.19.

Turning to `O=C(C=Cc1ccccc1)NC(NC(=S)Nc1ccc(Cl)cc1)C(Cl)(Cl)Cl` (centres undefined), the relative cell viability is 1.14.

Turning to `COC(=O)N[C@H](C(=O)N[C@@H](Cc1ccccc1)[C@@H](O)CN(Cc1ccc(-c2ccccn2)cc1)NC(=O)[C@@H](NC(=O)OC)C(C)(C)C)C(C)(C)C` [Atazanavir Sulfate], the relative cell viability turned out to be 0.969.

Turning to `Fc1cc(-c2cccc3ncc(-c4cnn(C5CCNCC5)c4)nc23)cc(F)c1CN1CCOCC1`, the relative cell viability worked out at 1.11.

As for `CCOC(=O)C1=C(C)NC(C)=C(C(=O)OC)C1c1cccc(Cl)c1Cl` (centres undefined) [Felodipine], the relative cell viability was found to be 1.11.

On to `CN1CCN2c3ncccc3Cc3ccccc3C2C1` (centres undefined) [Mirtazapine], for which the relative cell viability is 1.01.

Regarding `O=C(O[C@H]1CN2CCC1CC2)N1CCc2ccccc2[C@@H]1c1ccccc1` [Solifenacin succinate], the relative cell viability came to 1.11.

With `O=C1NC(=O)[C@@H](c2cn3c4c(cccc24)CCC3)[C@@H]1c1c[nH]c2ccccc12` [Tivantinib (ARQ 197)], the relative cell viability came to 0.835.

For `CC(C)n1c(/C=C/C(O)CC(O)CC(=O)O)c(-c2ccc(F)cc2)c2ccccc21` (centres undefined) [Fluvastatin Sodium], the relative cell viability was 1.14.

On to `CC[C@H]1[C@@H](O)[C@@H]2[C@H](CC[C@]3(C)[C@@H]([C@H](C)CCC(=O)O)CC[C@@H]23)[C@@]2(C)CC[C@@H](O)C[C@@H]12` [Obeticholic Acid], for which the relative cell viability turned out to be 1.12.

In the case of `COc1ccc(-c2ccc3c(N4CCOCC4)nc(N4C[C@@H](C)O[C@@H](C)C4)nc3n2)cc1CO`, the relative cell viability was determined as 0.773.

In the case of `COc1nc(N)nc2c1ncn2[C@@H]1O[C@H](CO)[C@@H](O)[C@@H]1O` [Nelarabine], the relative cell viability came to 1.17.

For the molecule `COc1ccc(C[C@H](N)C(=O)N[C@H]2[C@@H](O)[C@H](n3cnc4c(N(C)C)ncnc43)O[C@@H]2CO)cc1` [Puromycin 2HCl], the relative cell viability turned out to be 0.0197.

Take `CNc1ncnc2c1ncn2[C@@H]1O[C@H](CO)[C@@H](O)[C@H]1O` [N6-methyladenosine (m6A)]: the relative cell viability was 1.21.

Regarding `S=C(NCc1ccc2c(c1)OCO2)N1CCN(c2ncnc3c2oc2ccccc23)CC1` [Amuvatinib (MP-470)], the relative cell viability was determined as 1.03.

For the molecule `C=CC(=O)Nc1cccc(Sc2nc(Nc3ccc(N4CCN(C)CC4)cc3)ncc2Cl)c1`, the relative cell viability was found to be 0.747.

On to `C=CCn1c(=O)c2cnc(Nc3ccc(N4CCN(C)CC4)cc3)nc2n1-c1cccc(C(C)(C)O)n1`, for which the relative cell viability was 0.144.

In the case of `Cc1cnc(Nc2ccc(N3CCN(C)CC3)cc2)nc1Nc1cccc(S(=O)(=O)NC(C)(C)C)c1`, the relative cell viability is 0.281.

As to `C=CC(=O)Nc1ccc2ncnc(Nc3ccc(OCc4cccc(F)c4)c(Cl)c3)c2c1`, the relative cell viability turned out to be 0.775.

Regarding `CCCc1ccc(OCC(=O)N(Cc2nc(-c3cccnc3)no2)C(C)C)cc1`, the relative cell viability is 1.16.

As to `C#C[C@]1(O)CC[C@H]2[C@@H]3CCC4=CC(=O)CC[C@@H]4[C@H]3CC[C@@]21C` [Norethindrone], the relative cell viability was 1.06.

As to `CC1(C)S[C@@H]2[C@H](NC(=O)[C@H](N)c3ccccc3)C(=O)N2[C@H]1C(=O)O` [Ampicillin sodium], the relative cell viability is 1.16.

For `CC1(C)S[C@@H]2[C@H](NC(=O)[C@H](N)c3ccccc3)C(=O)N2[C@H]1C(=O)O` [Ampicillin Trihydrate], the relative cell viability amounted to 1.08.

For `O=C(/C=C/c1ccc(CN(CCO)CCc2c[nH]c3ccccc23)cc1)NO` [LAQ824 (Dacinostat)], the relative cell viability came to 0.11.

`OCc1c[nH]c2ccccc12` [Indole-3-carbinol]: the relative cell viability is 1.11.

Regarding `O=C(O)CCCc1c[nH]c2ccccc12` [3-Indolebutyric acid (IBA)], the relative cell viability came out at 1.07.

`OC[C@H]1O[C@H](O[C@]2(CCl)O[C@H](CCl)[C@@H](O)[C@@H]2O)[C@H](O)[C@@H](O)[C@H]1Cl` [Sucralose]: the relative cell viability turned out to be 1.05.

As for `CN1CCC(CNc2ccc3ncc(-c4cccc(OC(F)(F)F)c4)n3n2)CC1` [SGI-1776 free base], the relative cell viability is 0.976.

For the molecule `COc1cccc2c1c(O)c(C(=O)N(C)c1ccc(C(F)(F)F)cc1)c(=O)n2C` [Tasquinimod], the relative cell viability turned out to be 1.19.

With `Cc1cccc(-c2nn3c(c2-c2ccnc4ccc(C(N)=O)cc24)CCC3)n1`, the relative cell viability worked out at 0.91.

For the molecule `CC(=O)OCOC(=O)CN(CC(=O)OCOC(C)=O)c1ccccc1OCCOc1ccccc1N(CC(=O)OCOC(C)=O)CC(=O)OCOC(C)=O`, the relative cell viability worked out at 1.22.

For the molecule `CCc1cc(Nc2nccc(-c3c(-c4ccc(OC)c(C(=O)Nc5c(F)cccc5F)c4)nc4ccccn34)n2)c(OC)cc1N1CCC(N2CCN(S(C)(=O)=O)CC2)CC1`, the relative cell viability stood at 1.32.

On to `CCOC(=O)C1=C(N)Oc2ccc(Br)cc2C1C(C#N)C(=O)OCC` (centres undefined), for which the relative cell viability was 1.02.

Consider `CC(C(=O)O)c1ccc(C(=O)c2cccs2)cc1` (centres undefined) [Suprofen], for which the relative cell viability was found to be 1.11.

Consider `COc1ccc(C[C@H](NC(=O)[C@H](C)NC(=O)CN2CCOCC2)C(=O)N[C@@H](Cc2ccccc2)C(=O)[C@@]2(C)CO2)cc1`, for which the relative cell viability was 0.23.

On to `O=C(O)c1cc(C(F)(F)F)ccc1N1CC[C@H](OCc2ccccn2)C1`, for which the relative cell viability is 0.958.

As to `CCN1C[C@H](C)n2c(c(O)c3c(=O)n(Cc4ccc(F)c(Cl)c4)nc(C(=O)NC)c32)C1=O`, the relative cell viability amounted to 1.14.

In the case of `Cc1cccc(C)c1NC(=O)C1CCCCN1C` (centres undefined) [Mepivacaine HCl], the relative cell viability stood at 1.03.

Take `COc1ccc(S(=O)(=O)N(CCO)c2ccccc2CN(C)C/C=C/c2ccc(Cl)cc2)cc1` [KN-93 Phosphate]: the relative cell viability was 1.14.

For the molecule `CC(C)C(=O)Oc1ccc(CO)cc1[C@H](CCN(C(C)C)C(C)C)c1ccccc1` [Fesoterodine Fumarate], the relative cell viability was 1.1.

Take `C[C@@H](CN1CC(=O)NC(=O)C1)N1CC(=O)NC(=O)C1` [Dexrazoxane HCl (ICRF-187, ADR-529)]: the relative cell viability was found to be 1.1.

As for `CN1CCN(CCOc2cc(OC3CCOCC3)c3c(Nc4c(Cl)ccc5c4OCO5)ncnc3c2)CC1` [Saracatinib (AZD0530)], the relative cell viability was found to be 1.09.

With `Cn1cc(/C=C2\C(=O)Nc3cccnc32)c2ccccc21`, the relative cell viability is 1.

In the case of `CC(=O)S[C@@H]1CC2=CC(=O)CC[C@]2(C)[C@H]2CC[C@@]3(C)[C@@H](CC[C@@]34CCC(=O)O4)[C@H]12` [Spironolactone], the relative cell viability amounted to 1.1.

For the molecule `Cn1c(=O)c2c(ncn2CC(O)CO)n(C)c1=O` (centres undefined) [Dyphylline], the relative cell viability was 1.22.

For the molecule `COc1cc(F)c(F)c(Nc2ccc(I)cc2F)c1NS(=O)(=O)C1(C[C@H](O)CO)CC1` [Refametinib (RDEA119, Bay 86-9766)], the relative cell viability was 0.196.

For `Cn1c(=O)c(F)c(Nc2ccc(I)cc2F)c2c(=O)n(C[C@@H](O)CO)cnc21`, the relative cell viability turned out to be 0.14.

With `CC1=C(C(=O)OC2CCCCC2)C(c2ccc([N+](=O)[O-])cc2)C2=C(CC(C)(C)CC2=O)N1` (centres undefined), the relative cell viability came out at 1.31.

Take `Cc1c(OCC(F)(F)F)ccnc1C[S+]([O-])c1nc2ccccc2[nH]1` (centres undefined) [Lansoprazole]: the relative cell viability came out at 1.2.
